Measurements from PubChem BioAssay AID1347048 (National Center for Advancing Translational Sciences (NCATS), 2019).
The whole screen tested about 76,000 compounds, of which about 1,200 (1.6%) were called active. Where a call stands in place of a potency, no number is given. About 4% were inconclusive and are not listed. The sample holds actives, similar compounds and a random draw of the others, so the mix is not that of the screen. Calls follow the shape of the full dose curve.

What follows are compounds tested against Atrial natriuretic peptide receptor 1 (Homo sapiens) (UniProt P16066) (assay: Natriuretic polypeptide receptor (hNpr1) antagonism - Primary qHTS). Conditions: HEK293 hNpr1 GloSensor cGMP, ANP-stimulated luminescence; series mostly up to 46.3 µM.
Sequence of Atrial natriuretic peptide receptor 1 (Homo sapiens) (P16066 whole entry, looked up): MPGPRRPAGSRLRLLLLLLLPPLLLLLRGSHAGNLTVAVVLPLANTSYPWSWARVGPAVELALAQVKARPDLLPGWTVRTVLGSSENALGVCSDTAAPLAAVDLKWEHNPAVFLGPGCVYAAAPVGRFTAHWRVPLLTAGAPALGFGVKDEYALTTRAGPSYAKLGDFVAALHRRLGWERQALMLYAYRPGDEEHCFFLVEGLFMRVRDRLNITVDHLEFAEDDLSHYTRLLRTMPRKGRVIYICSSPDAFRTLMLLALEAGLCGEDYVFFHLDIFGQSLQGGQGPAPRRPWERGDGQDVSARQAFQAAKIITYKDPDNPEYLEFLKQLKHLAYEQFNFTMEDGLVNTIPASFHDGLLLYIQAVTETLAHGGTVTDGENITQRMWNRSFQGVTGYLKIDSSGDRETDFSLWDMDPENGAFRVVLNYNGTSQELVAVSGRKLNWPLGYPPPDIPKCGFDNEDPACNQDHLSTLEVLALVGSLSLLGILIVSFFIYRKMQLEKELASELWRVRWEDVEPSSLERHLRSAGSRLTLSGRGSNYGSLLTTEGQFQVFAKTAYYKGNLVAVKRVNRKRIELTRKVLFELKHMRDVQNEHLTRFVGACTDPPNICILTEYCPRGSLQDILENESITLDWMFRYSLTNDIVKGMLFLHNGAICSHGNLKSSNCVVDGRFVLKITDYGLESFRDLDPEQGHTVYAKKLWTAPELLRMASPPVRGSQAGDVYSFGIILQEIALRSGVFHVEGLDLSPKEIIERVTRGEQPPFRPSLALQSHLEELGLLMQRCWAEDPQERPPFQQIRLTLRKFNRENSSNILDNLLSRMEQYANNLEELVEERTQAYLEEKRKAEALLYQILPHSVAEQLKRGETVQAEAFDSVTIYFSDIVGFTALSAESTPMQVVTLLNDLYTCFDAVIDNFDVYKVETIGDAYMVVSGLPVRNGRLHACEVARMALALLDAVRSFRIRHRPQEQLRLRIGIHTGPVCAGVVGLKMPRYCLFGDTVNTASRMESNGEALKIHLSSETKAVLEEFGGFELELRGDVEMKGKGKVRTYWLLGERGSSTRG
Text: Pruritus or itch, is an irritating skin sensation that creates a need to scratch, and ranges from mildly unpleasant and passing to acute and persistent sensations. […] Conventional treatments include topical anti-inflammatory agents, anti-histamines, and emollients, which are aimed at managing the itchy sensation and not the underlying disease. The treatment of pruritus remains a diagnostic and therapeutic challenge. Neurotransmission in the spinal cord from primary pruriceptors to second order neurons is a necessary step that eventually results in the sensation of itch. At this synapse, primary pruriceptors use the neuropeptide natriuretic polypeptide B (NppB) to activate its cognate receptor Natriuretic polypeptide receptor 1 (Npr1) on second order neurons. Inhibition of this step is a new potential strategy to inhibit acute and chronic itch. In order to identify small molecular compounds that can inhibit the Npr1 receptor we developed a high-throughput assay to probe inhibition of the receptor guanylate cyclase Npr1. The assay was designed taking advantage of Promega's GloSensor[TM] technology (Fan, F. et al. 2008). It involves the expression of a cyclic guanosine monophosphate (cGMP) biosensor, comprised of a firefly luciferase variant that was coupled to the cGMP binding domain of human phosphodiesterase 5A, and loading of cells with a cell-permeable luciferase substrate to monitor cGMP production by Npr1 in real time in live cells. In detail, we generated human embryonic kidney 293 cells stably expressing the human Npr1 and the cGMP GloSensor[TM] pGS-40F. Stimulating these cells with the Npr1 agonists human NppA or NppB, luciferase-induced light production could be detected in a dose-dependent manner. We also generated HEK293 cells stably expressing human Npr2 and pGS-40F and cells only expressing pGS-40F to conduct secondary counter screens. In these cells, NppC or sodium nitroprusside were used to stimulate Npr2 or soluble guanylate cyclase which is endogenously expressed in HEK293 cells, respectively. REFERENCE F. Fan, B. F. Binkowski, B. L. Butler, P. F. Stecha, M. K. Lewis, K. V. Wood, Novel genetically encoded biosensors using firefly luciferase. ACS Chem. Biol., 2008, 3: 346-351 .
PROTOCOL TABLES (as described by Inglese J, Shamu CE and Guy RK. 2007) SEQUENCE No. (e.g., 1, 2, 3, etc.); […] (e.g., Cells, Incubation, Reagent, etc.); VALUE and DESCRIPTION. GLOSENSOR PROTOCOL 1. Cells. Seed 1500 HEK293 cGMP-sensor cells expressing hNpr1 per well in 4uL into Greiner 1536-well white/solid bottom high base, tissue culture-treated plates. 2. Incubation. Incubate plated cells at 37C in 5% CO2, 95% RH overnight. 3. Reagent. Add 1uL per well GloSensor reagent from Promega (2% final concentration) or CO2 independent media vehicle control to respective columns of Greiner 1536-well plates. 4. Incubation. Incubate plated cells at room temperature for 2 h, protect from light. 5. Compounds. Library compounds and A-71915 control added at 23 nL per well, transferred by Pin Tool. 6. Incubation. Incubate plated cells for 30 min. at room temperature, protect from light. 7. Detector. GloSensor baseline pre-read luminescence measured using CCD-based camera (Viewlux). 8. Compound. Add 1uL of hNppA peptide to 0.1 nM final concentration to stimulate hNpr1 or CO2 independent media as vehicle control. 9. Incubation. Incubate treated cells at room temperature for 20 min., protect from light. 10. Detector. GloSensor post-hNppA luminescence measured using CCD-based camera (Viewlux). NOTES (numbers refer to Sequence numbers above) 1. HEK293 cells expressing hNpr1 and GIP/pGS-40F grown to 85-95% confluence (48-72 h) in T175 culture flasks (CO2 independent media supplemented with 10% FBS, 1% Pen/Strep antibiotics and 1 ug/mL puromycin). Trypsinize and harvest cells from T175 culture flasks and filter through 40 um cell strainer. Cells counted with Invitrogen Countess (30,000,000 - 50,000,000 cells/flask). […]
Also: nearly all actives have a fitted effect of over 60% in size.
Potency is read from the fitted curve at half-maximal effect.

Compound	Potency
O=C(NCCOc1ccccc1)c1nc2c(o1)CCN(CC1CCCCC1)CC2	inactive
CC(=O)N(C1CC1)C1CCOC2(CCN(C(=O)C3(c4ccccc4)CC3)CC2)C1 (centres undefined)	inactive
O=C(NCc1ccc(Cl)cc1)c1cccn2nccc12	inactive
O=C(Nc1ccc2c(c1)CCC2)c1cc2c(s1)CN(C1CC1)C2	11.2 µM (active)
O[C@H]1CC[C@@H](Cc2cc(-c3ccccc3)on2)O[C@@H]1CNCc1ccccc1	inactive
CC1Oc2ccc(NC(=O)c3ccc([N+](=O)[O-])cc3)cc2CN(Cc2ccccc2)C1=O (centres undefined)	inactive
COc1ccc(C(=O)Nc2cccc(-c3nnc4n3CCCC4)c2)cc1	inactive
COc1cccc(NC(=O)Cn2c(-c3ccccc3)nc(C)cc2=O)c1	inactive
CN(C)c1ccc2ncc(Nc3ccccc3F)n2n1	inactive
O=C(c1cccc(F)c1)N1CCCC(c2nccn2Cc2cscn2)C1 (centres undefined)	inactive
CN(C)Cc1nnc(C2CC(NC(=O)c3cn4cccnc4n3)C2)n1C (centres undefined)	inactive
CC1(C)C[C@H](NC(=O)c2ccc(C#N)cc2)[C@@]2(CCC(=O)NCCc3c[nH]c4ccccc34)CC[C@](C)(O)C[C@@H]12	inactive
CN(C(=O)Cc1c[nH]c2ncc(-c3cnn(C)c3)cc12)c1ccccc1	inactive
COc1ccc(-c2cc(N3CCCC(NC(=O)c4cc(F)ccc4Cl)C3)n[nH]2)cc1 (centres undefined)	inactive
CC(C)CCN1CCC2(CC1)C(=O)NCN2Cc1ccc(Cl)cc1	inactive
CCCN1C(=O)Cc2ccccc2C1C(=O)NCc1cccc(OC)c1OC (centres undefined)	inactive
COC(=O)N1CCCc2nc(C)nc(-c3ccc(O)cc3)c2C1	inactive
O=C(C1CCOCC1)N1CCOC[C@H](Oc2ccccc2)C1	inactive
C(=C\c1ccccc1)/CN1CCN(c2ncncn2)CC1	inactive
Cc1nn(Cc2ccccc2)c(C)c1[C@@H]1C=C[C@@H](NC(=O)NC(C)C)C1	inactive
COc1ccc(-c2noc(CC3CCN(C(=O)Cc4ccccc4)CC3)n2)cc1	11.2 µM (active)
COc1ccc(CNC(=O)c2cc3n(n2)CC(c2ccc4c(c2)OCO4)OC3)c(OC)c1 (centres undefined)	inactive
Cc1nn(-c2cccc(Br)c2)c(C)c1[C@@H]1C=C[C@@H](NC(=O)CC2(CC(=O)O)CCCC2)C1	inactive
COc1ccc(C2Cn3nnc(C(=O)N4CCN(C(=O)c5ccc(C)cc5C)CC4)c3CO2)cc1 (centres undefined)	14.1 µM (active)
COCCNc1ncccc1-c1noc([C@@H]2CCCN2Cc2ccc3c(c2)OCO3)n1	inactive

Compound	Potency
COc1ccc(CNC(=O)Cc2c[nH]c3ncc(-c4ccccc4)cc23)cc1OC	inactive
Cc1nn(Cc2ccccc2)c(C)c1[C@@H]1C=C[C@@H](NC(=O)NC2CCCCC2)C1	inactive
COCCOC1CCN(C(=O)c2[nH]nc3c2COc2ccccc2-3)CC1	inactive
CC(C)c1cc(C(=O)N2CCC(n3cc(-c4ccccn4)nn3)CC2)n(C)n1	10 µM (active)
O=C(c1ccno1)N1C[C@@H]2OCC(=O)N(c3ccccc3)[C@@H]2C1	inactive
COc1ccc(C)cc1NC(=O)Cn1nc2n(c1=O)CCCC2	inactive
CCCNc1ccc2nnc(C)n2n1	inactive
O=C(c1cccc(F)c1)N1CCC(CCOc2ccc(F)cc2)C1 (centres undefined)	inactive
COc1ccc(-c2ncc3c(n2)OCCN(Cc2ccccc2)C3=O)cn1	inactive
CC(C)N1C(=O)OCC12CCN(C(=O)c1ccc(Oc3ccccc3)cc1)C2 (centres undefined)	inactive
Cc1ccc2nc(C3CCCN(Cc4ccc(C#N)cc4)C3)[nH]c(=O)c2c1 (centres undefined)	14.1 µM (active)
O=C(c1cccc(O)c1)N1CCNc2cnc(Nc3cccc(F)c3)nc2C1	22.4 µM (active)
O=C(Nc1ccc(Cl)cc1)c1nc2c(o1)CCN(Cc1ccsc1)CC2	8.91 µM (active)
COCc1ccc2c(c1)c(OC(C)(C)C(=O)N1CCN(C)CC1)nn2Cc1cccnc1	inactive
Cc1cc(C(=O)N2CCC3(CC2)CC(C(=O)N2CCOCC2)N(C)C3)nn1C (centres undefined)	inactive
COc1ccc(-c2[nH]nc3ncc(C(=O)Nc4ccccc4)nc23)c(C)c1	inactive
Cc1cc(N2CCCC(Cn3cc(Cc4ccccc4)nn3)C2)nc(N)n1 (centres undefined)	7.94 µM (active)
COc1cccc(-c2cc(-c3nc(C4CCOC4)no3)[nH]n2)c1 (centres undefined)	inactive
COCC(=O)NC[C@H]1O[C@@H](CO)[C@@H](O)[C@H]1N1CCN(c2ccc(F)cc2)CC1	inactive
COC(=O)c1c(NC(C)=O)c2cc(NC3CCCCCC3)cnc2n1CC1CCCO1 (centres undefined)	inactive
Cc1noc(C)c1-c1cnc2[nH]cc(CC(=O)N3CCOCC3)c2c1	22.4 µM (active)
Cc1c(Cl)c(C(=O)N2C[C@@H](CN3CCCN(C)CC3)[C@@H](CO)C2)nn1C	inactive
CC1=NS(=O)(=O)N(C)C=C1C(=O)OCc1nc(-c2ccccc2C)no1	inactive
Cc1nn(-c2cccc(Br)c2)c(C)c1[C@@H]1C=C[C@@H](NS(=O)(=O)c2ccccc2)C1	inactive
CN(C)c1cc(N2C[C@@H](CN3CCOCC3)C[C@H](CO)C2)ncn1	inactive

Compound	Potency
COc1ccccc1-c1cc(-c2cn[nH]c2)c2cncn2c1	inactive
c1ccc(Nc2cnc3ccc(-n4ccnc4)nn23)cc1	inactive
COc1cccc(CNC(=O)Cn2c(N(C)Cc3ccccc3)nc(C)cc2=O)c1OC	15.8 µM (active)
O=C(C1CCCC1)N1CCC2(CCCCO2)CC1	inactive
COc1cccc(C(=O)NCC2Cn3cccc3C(=O)N2Cc2ccccc2)c1 (centres undefined)	inactive
COc1ccc(-c2noc(CC3CCN(C(=O)Cc4ccc(C)cc4)CC3)n2)cc1	15.8 µM (active)
COc1ccc2[nH]c3c(c2c1)CCNC31CCN(C(=O)c2cc(C)n(C)n2)CC1	inactive
COc1ccccc1Nc1ncc2c(n1)CN(C(=O)COc1ccccc1)CCN2	inactive
CN(C)C(=O)c1cccnc1OC1CCN(S(=O)(=O)c2ccc3c(c2)CCCC3)C1 (centres undefined)	inactive
O=C(Nc1ccc(Oc2ccccc2)cc1)O[C@@H]1CO[C@H]2[C@@H]1OC[C@@H]2NS(=O)(=O)c1cccs1	12.6 µM (active)
CC(Cn1cncn1)Nc1nc(-c2ccncc2)nc2c1cnn2C (centres undefined)	inactive
Cc1nn(-c2ccc(C(C)C)cc2)c(C)c1[C@@H]1C=C[C@@H](NC(=O)CC2(CC(=O)O)CCCC2)C1	inactive
Cc1ccccc1-c1cn[nH]c1C1CCN(C(=O)CCCn2cnnn2)CC1	inactive
COc1ccc(OCC2(C)COc3ccc(C(=O)NC4CCOCC4)cc3N2)cc1 (centres undefined)	inactive
COc1ccc(CNC(=O)c2cccc3c2CCN3C(=O)c2ccc(F)cc2)cc1OC	8.91 µM (active)
O=C(C1CC1)N1CCC2(CC1)C(=O)NCN2Cc1ccc(Cl)cc1	inactive
COc1cccc(CN2CCN(Cc3ncccc3C)CC2)c1O	inactive
Cc1noc(C)c1-c1nccc2c(=O)cc(N3CCOCC3)oc12	inactive
Cc1ccc(C(=O)N2CCC3(CC2)CC(=O)c2ccccc2O3)cc1	inactive
COc1ccc(CN2CCc3nc(C(=O)N4CCOCC4)oc3CC2)cc1OC	inactive
CCOc1ccccc1C(=O)N1CCC(c2n[nH]c(=O)n2-c2ccc(C)cc2)CC1	inactive
CCCc1nc(C(=O)N[C@@H]2[C@@H](Cc3ccccc3)[C@H]3OCC[C@@H]23)cs1	inactive
Cn1cc(-c2cc(-c3cccnc3)c3cncn3c2)cn1	inactive
O=C(Cc1ccc(Cl)cc1)N1CCc2c(nc3cc[nH]n3c2=O)C1	inactive
Cc1nn2c(c1-c1ccccc1Oc1ccccc1)N(C(=O)C(C)C)CCC2	inactive

Compound	Potency
O=C1c2cnc(-c3ccc(O)c(F)c3)nc2OCCN1Cc1ccccc1	inactive
O=C(c1ccccc1)N1CCNc2cnc(Nc3cccc(C(F)(F)F)c3)nc2C1	20 µM (active)
O=C1NC2(CN([S+](=O)([O-])c3cccc(C(F)(F)F)c3)C2)Oc2ccccc21	inactive
CCn1nccc1C(=O)N1CCCCCNC(=O)[C@H]2C[C@H](C(=O)N3CCc4ccccc4C3)C[C@H]21	inactive
CC(C)CCNC(=O)CCN(CC(C)C)C(=O)c1ccoc1	inactive
CC(C)(Oc1nn(CC2CCOCC2)c2ccccc12)C(=O)NCc1ccccc1	inactive
COc1ccccc1CNC(=O)CN1CCCC(CO)(CC2CC2)C1 (centres undefined)	inactive
Cc1ccoc1C(=O)N1CCC(C2CCN(Cc3cccc(F)c3F)CC2)C1 (centres undefined)	inactive
COc1cccc(NC(=O)Cn2c(N(C)Cc3ccccc3)nc(C)cc2=O)c1	10 µM (active)
N#Cc1ccc(CN2CCc3nc(C(=O)N4CCOCC4)oc3CC2)cc1	inactive
O=C(c1ccccc1)N1CCOc2ccc(CN3CCc4ccccc4C3)cc2C1	inactive
Cc1nn(-c2ccc(C(C)C)cc2)c(C)c1[C@@H]1C=C[C@@H](NC(=S)NCC(C)C)C1	28.2 µM (active)
O=C(CCC[C@H]1NC[C@@H]2C[C@H]1CN(Cc1ccccc1)C2)NCC1CC1	inactive
COc1ccc(NC(=O)N[C@@H]2C=C[C@@H](c3c(C)nn(-c4ccc(C(C)(C)C)cc4)c3C)C2)cc1	inactive
Cc1cc(-c2cn(C)c(=O)n3cc(COc4ccccc4)nc23)ccn1	25.1 µM (active)
CC1(COCC2CC2)COc2ccc(C(=O)NCc3cccnc3)cc2N1 (centres undefined)	inactive
O=C(NCC1CC1)c1nc2c(o1)CCN(CCc1ccccc1)CC2	inactive
O=C(c1cccc(F)c1)N1CCCC(CN2CCOCC2)CC1 (centres undefined)	inactive
O=c1c2c(n(Cc3ccccc3)n1-c1ccccc1)CN(Cc1ccn[nH]1)CC2	inactive
COc1ccc(CN2C(=O)CO[C@H]3CN(Cc4ccc5c(c4)OCO5)C[C@H]32)cc1	31.6 µM (active)
NC(=O)C1CCCN(CC(=O)Nc2nc3ccccc3[nH]2)C1 (centres undefined)	inactive
O=C(c1ccoc1)N1CCOc2ccc(CN3CCc4ccccc4C3)cc2C1	inactive
CC(=O)NC1(C)CCN(Cc2cnc(-c3ccc4c(ccn4C)c3)s2)CC1	inactive
COc1ccccc1Nc1cnc2ccc(-c3ccc(OC)c(OC)c3)nn12	inactive
